Experimental data from PubChem BioAssay (NCI).
Compounds without any hit were thinned out: in the full panel of roughly 83,000, 20% have a hit.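 Growth was measured after 48 h exposure to one concentration of compound in 96-well plates. Values under 10 count as active.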 Calls of active or inactive are those of the source.

What was measured:
Test in all cases: NCI-60 one-dose screen, 48 h (100 = growth as untreated, 0 = no growth, -100 = all killed)
Conditions in all cases: 10 µM unless noted
RPMI-8226 leukemia = test system: RPMI-8226 leukemia
OVCAR-8 ovarian = test system: OVCAR-8 ovarian
OVCAR-5 ovarian = test system: OVCAR-5 ovarian
OVCAR-4 ovarian = test system: OVCAR-4 ovarian
SK-OV-3 ovarian = test system: SK-OV-3 ovarian
OVCAR-3 ovarian = test system: OVCAR-3 ovarian
HS 578T breast = test system: HS 578T breast
NCI/ADR-RES ovarian = test system: NCI/ADR-RES ovarian
IGROV1 ovarian = test system: IGROV1 ovarian

Measured: growth

O=C(/C=C/c1ccc([N+](=O)[O-])cc1)c1ccc2c3c(cccc13)CC2
inactive: OVCAR-8 ovarian 28.7% | OVCAR-5 ovarian 89.8% | OVCAR-4 ovarian 75.8% | SK-OV-3 ovarian 91.4% | OVCAR-3 ovarian 66.9% | NCI/ADR-RES ovarian 83.3%
active: RPMI-8226 leukemia -14.1% | HS 578T breast -4.95%

COc1cc(/C=C/C(=O)c2c(C)n([O-])c3ccccc3[n+]2=O)cc(OC)c1OC
active: RPMI-8226 leukemia 9.32% | IGROV1 ovarian -15.8%
inactive: OVCAR-8 ovarian 30.6% | OVCAR-5 ovarian 80.6% | OVCAR-4 ovarian 46.9% | SK-OV-3 ovarian 58.3% | OVCAR-3 ovarian 59.2% | HS 578T breast 43.2% | NCI/ADR-RES ovarian 43.4%

O=[N+]([O-])c1ccc(NS(=O)(=O)c2ccc(Cl)c(Cl)c2)cc1
inactive: RPMI-8226 leukemia 35.6% | OVCAR-8 ovarian 79.2% | OVCAR-5 ovarian 113% | OVCAR-4 ovarian 63.4% | SK-OV-3 ovarian 94.3% | IGROV1 ovarian 88.7% | OVCAR-3 ovarian 78.3% | HS 578T breast 93.7% | NCI/ADR-RES ovarian 83.2%

FC(F)(F)c1cc(-c2nnc3n2N=C(N2CCCC2)CS3)cc(C(F)(F)F)c1
inactive: RPMI-8226 leukemia 95% | OVCAR-8 ovarian 74.4% | OVCAR-5 ovarian 106% | OVCAR-4 ovarian 102% | SK-OV-3 ovarian 21% | IGROV1 ovarian 87% | OVCAR-3 ovarian 53.6% | HS 578T breast 46.8% | NCI/ADR-RES ovarian 80.2%

CCSc1nc(Nc2ccc(S(=O)(=O)Nc3ccon3)cc2)c(C#N)c(-c2cccc(Br)c2)n1
inactive: RPMI-8226 leukemia 79.3% | OVCAR-8 ovarian 91.2% | OVCAR-5 ovarian 89.6% | OVCAR-4 ovarian 103% | SK-OV-3 ovarian 99.1% | IGROV1 ovarian 122% | OVCAR-3 ovarian 117% | HS 578T breast 105% | NCI/ADR-RES ovarian 110%

CCCCc1ccc(C(N)=O)nc1
inactive: RPMI-8226 leukemia 88.6% | OVCAR-8 ovarian 107% | OVCAR-5 ovarian 96.2% | OVCAR-4 ovarian 100% | SK-OV-3 ovarian 99.5% | IGROV1 ovarian 19.4% | OVCAR-3 ovarian 107% | NCI/ADR-RES ovarian 106%
active: HS 578T breast -48.3%

O=C1/C(=C/c2ccccc2Cl)CCc2ccccc21
inactive: RPMI-8226 leukemia 95.4% | OVCAR-8 ovarian 96.7% | OVCAR-5 ovarian 109% | OVCAR-4 ovarian 110% | SK-OV-3 ovarian 116% | IGROV1 ovarian 97.3% | OVCAR-3 ovarian 112% | HS 578T breast 99.1% | NCI/ADR-RES ovarian 102%

O=C(O)C1CCN(S(=O)(=O)c2ccc(-c3ccccc3)cc2)CC1
inactive: RPMI-8226 leukemia 58.7% | OVCAR-8 ovarian 81.4% | OVCAR-5 ovarian 125% | OVCAR-4 ovarian 106% | SK-OV-3 ovarian 111% | OVCAR-3 ovarian 112% | HS 578T breast 113% | NCI/ADR-RES ovarian 117%

CN(C)c1ccc(-n2nc3ccccc3n2)cc1
active: IGROV1 ovarian -38.5%
inactive: RPMI-8226 leukemia 357% | OVCAR-8 ovarian 97.3% | OVCAR-5 ovarian 80.3% | OVCAR-4 ovarian 115% | SK-OV-3 ovarian 113% | OVCAR-3 ovarian 93.7% | HS 578T breast 96.4% | NCI/ADR-RES ovarian 106%

O=C1Nc2ccc(Cl)cc2[C@@](C#CC2CC2)(C(F)(F)F)O1
inactive: RPMI-8226 leukemia 92.2% | OVCAR-8 ovarian 91.3% | OVCAR-5 ovarian 91.1% | OVCAR-4 ovarian 89.1% | SK-OV-3 ovarian 110% | OVCAR-3 ovarian 101% | HS 578T breast 99.2% | NCI/ADR-RES ovarian 99.1%
active: IGROV1 ovarian -10.5%

C(#Cc1ccccc1C#Cc1ccccn1)c1ccc(OCCCCCCOc2ccc(C#Cc3ccccc3C#Cc3ccccn3)cc2)cc1
inactive: OVCAR-8 ovarian 47.6% | OVCAR-5 ovarian 85.4% | OVCAR-4 ovarian 46.5% | SK-OV-3 ovarian 80.9% | OVCAR-3 ovarian 35.5% | HS 578T breast 72.7% | NCI/ADR-RES ovarian 40%
active: RPMI-8226 leukemia 5% | IGROV1 ovarian -48.8%

CC(C)N(Cc1ccccc1)c1c(Cl)ssc1=O
active: IGROV1 ovarian -9.19%
inactive: RPMI-8226 leukemia 115% | OVCAR-8 ovarian 86.7% | OVCAR-5 ovarian 107% | OVCAR-4 ovarian 104% | SK-OV-3 ovarian 93.7% | OVCAR-3 ovarian 92.5% | HS 578T breast 109% | NCI/ADR-RES ovarian 107%

COc1cccc(-c2nc(-c3ccc(N)cc3)co2)c1
active: IGROV1 ovarian -0.817%
inactive: RPMI-8226 leukemia 89.5% | OVCAR-8 ovarian 85.8% | OVCAR-5 ovarian 115% | OVCAR-4 ovarian 109% | SK-OV-3 ovarian 118% | HS 578T breast 115% | NCI/ADR-RES ovarian 92.8%

COC(=O)[C@H](Cc1cnc[nH]1)NC(=O)[C@@H](NC(=O)Nc1cc(C(F)(F)F)cc(C(F)(F)F)c1)C(C)C
active: RPMI-8226 leukemia -53% [100 µM] | OVCAR-8 ovarian -83.6% [100 µM] | OVCAR-5 ovarian -82.7% [100 µM] | OVCAR-4 ovarian -85.1% [100 µM] | SK-OV-3 ovarian -100% [100 µM] | IGROV1 ovarian -80.5% [100 µM] | OVCAR-3 ovarian -100% [100 µM]
inactive: NCI/ADR-RES ovarian 73.9% [100 µM]

COc1cc(C(=O)c2cc3c(cc2C)OCO3)cc(OC)c1OC
inactive: RPMI-8226 leukemia 39.1% | OVCAR-8 ovarian 20.4% | OVCAR-5 ovarian 43.1% | OVCAR-4 ovarian 38% | SK-OV-3 ovarian 11.1% | IGROV1 ovarian 25.1% | HS 578T breast 44.3% | NCI/ADR-RES ovarian 15.3%
active: OVCAR-3 ovarian 5.31%

O=C1/C=C/[C@@H](O)[C@@H]2C[C@@H](O)C[C@H]2/C=C/CCC[C@H](CO)O1
active: OVCAR-3 ovarian -2.9%
inactive: RPMI-8226 leukemia 37.4% | OVCAR-8 ovarian 35.4% | OVCAR-5 ovarian 52.8% | OVCAR-4 ovarian 26.2% | SK-OV-3 ovarian 50.7% | IGROV1 ovarian 49.9% | HS 578T breast 35.5% | NCI/ADR-RES ovarian 15.9%

Cc1sc2nc(N3CCCCC3)[nH]c(=O)c2c1C
inactive: RPMI-8226 leukemia 106% | OVCAR-8 ovarian 96.5% | OVCAR-5 ovarian 108% | OVCAR-4 ovarian 100% | SK-OV-3 ovarian 92.3% | IGROV1 ovarian 107% | OVCAR-3 ovarian 113% | NCI/ADR-RES ovarian 96.5%

Cc1cc(=O)[nH]c(/C(=N/Nc2ccccc2)C(=O)c2ccc(Cl)cc2)n1
inactive: RPMI-8226 leukemia 96.6% | OVCAR-8 ovarian 92.8% | OVCAR-5 ovarian 117% | OVCAR-4 ovarian 111% | SK-OV-3 ovarian 98.3% | IGROV1 ovarian 17.6% | OVCAR-3 ovarian 97.5% | HS 578T breast 83.6% | NCI/ADR-RES ovarian 106%

COc1cc(/C=C/C(=O)CC(=O)/C=C/c2ccc(OC(=O)C3C4CC5CC(C4)CC3C5)c(OC)c2)ccc1OC(=O)C1C2CC3CC(C2)CC1C3 (centres undefined)
inactive: RPMI-8226 leukemia 112% | OVCAR-8 ovarian 97.2% | OVCAR-5 ovarian 87.2% | OVCAR-4 ovarian 105% | SK-OV-3 ovarian 110% | IGROV1 ovarian 33.3% | OVCAR-3 ovarian 118% | HS 578T breast 129% | NCI/ADR-RES ovarian 107%

COc1ccc2nc(N/N=C(\C)c3ccccn3)cc(C)c2c1
active: RPMI-8226 leukemia -25.1% | OVCAR-8 ovarian 0.111% | IGROV1 ovarian -44.1% | OVCAR-3 ovarian -78.5% | HS 578T breast 6.09%
inactive: OVCAR-5 ovarian 20% | OVCAR-4 ovarian 14.8% | SK-OV-3 ovarian 15.8% | NCI/ADR-RES ovarian 12.4%

Fc1ccc(-c2nn3c(-c4cc(C(F)(F)F)cc(C(F)(F)F)c4)nnc3s2)cc1
inactive: RPMI-8226 leukemia 95.6% | OVCAR-8 ovarian 20% | OVCAR-5 ovarian 95.1% | OVCAR-4 ovarian 21.7% | IGROV1 ovarian 21.6% | OVCAR-3 ovarian 12.7% | HS 578T breast 24.8% | NCI/ADR-RES ovarian 40.9%
active: SK-OV-3 ovarian -36.1%

O=c1ccn(C2CC=C(CO)O2)c(=O)[nH]1 (centres undefined)
inactive: RPMI-8226 leukemia 84.5% | OVCAR-8 ovarian 103% | OVCAR-5 ovarian 102% | OVCAR-4 ovarian 110% | SK-OV-3 ovarian 102% | IGROV1 ovarian 86.2% | OVCAR-3 ovarian 107% | HS 578T breast 112% | NCI/ADR-RES ovarian 116%

CC(=O)/C(=C/c1ccc(Cl)cc1)C(=O)c1ccccc1
inactive: RPMI-8226 leukemia 34.8% | OVCAR-8 ovarian 89.2% | OVCAR-5 ovarian 111% | OVCAR-4 ovarian 79.7% | SK-OV-3 ovarian 101% | IGROV1 ovarian 91.6% | OVCAR-3 ovarian 91.3% | NCI/ADR-RES ovarian 85.2%

Cc1cc(C(=O)Nc2ccc3cc(CN4CCOCC4)ccc3n2)c(C)n1-c1ccccc1
inactive: OVCAR-5 ovarian 83.1% | SK-OV-3 ovarian 81.1% | IGROV1 ovarian 66.4% | OVCAR-3 ovarian 26.7% | HS 578T breast 82.3%
active: RPMI-8226 leukemia -21% | OVCAR-8 ovarian 4.27% | OVCAR-4 ovarian 6.66% | NCI/ADR-RES ovarian -5.82%

NS(=O)(=O)c1ccc(-n2ncc3c(SCc4ccccc4)ncnc32)cc1
inactive: RPMI-8226 leukemia 91.9% | OVCAR-8 ovarian 96.1% | OVCAR-5 ovarian 99.7% | OVCAR-4 ovarian 104% | SK-OV-3 ovarian 108% | IGROV1 ovarian 85.9% | OVCAR-3 ovarian 99.4% | HS 578T breast 97.3% | NCI/ADR-RES ovarian 101%

CC1CN(/N=C/c2ccc([N+](=O)[O-])o2)C(=N)O1 (centres undefined)
inactive: RPMI-8226 leukemia 97.4% | OVCAR-8 ovarian 96.6% | OVCAR-5 ovarian 106% | OVCAR-4 ovarian 101% | SK-OV-3 ovarian 118% | IGROV1 ovarian 98.3% | OVCAR-3 ovarian 105% | HS 578T breast 105% | NCI/ADR-RES ovarian 101%

Nc1ccccc1C#Cc1ccccc1C#Cc1ccc(OCCCCCCOc2ccc(C#Cc3ccccc3C#Cc3ccccc3N)cc2)cc1
active: IGROV1 ovarian -7.54%
inactive: RPMI-8226 leukemia 94% | OVCAR-8 ovarian 95.6% | OVCAR-5 ovarian 90.7% | OVCAR-4 ovarian 105% | SK-OV-3 ovarian 92.5% | OVCAR-3 ovarian 109% | HS 578T breast 113% | NCI/ADR-RES ovarian 93%

N#Cc1c(NC(=O)c2ccco2)[n+]([O-])c2ccccc2[n+]1[O-]
active: IGROV1 ovarian -49.8%
inactive: RPMI-8226 leukemia 447% | OVCAR-8 ovarian 90.3% | OVCAR-5 ovarian 89.7% | OVCAR-4 ovarian 109% | SK-OV-3 ovarian 110% | OVCAR-3 ovarian 115% | HS 578T breast 98% | NCI/ADR-RES ovarian 116%

CCCCN=C(N)c1ccc(OCCSCCOc2ccc(C(N)=NCCCC)cc2)cc1
inactive: RPMI-8226 leukemia 26.2% | OVCAR-8 ovarian 40.7% | OVCAR-5 ovarian 84.1% | OVCAR-4 ovarian 50.8% | SK-OV-3 ovarian 41% | IGROV1 ovarian 55.1% | HS 578T breast 47.4% | NCI/ADR-RES ovarian 90.9%
